Our source for the z-score values is PubChem BioAssay AID488969 (Vanderbilt High Throughput Screening Facility, 2010).

The full ranking holds about 110,000 compounds; the median of “z-score” is about -0.1, and the highest 2% start at about 2. The list comes from a sample in which the highest values are over-represented; it also holds similar structures and randomly drawn compounds.

Metabotropic glutamate receptor 8 (Rattus norvegicus), sequence (P70579 whole entry, looked up): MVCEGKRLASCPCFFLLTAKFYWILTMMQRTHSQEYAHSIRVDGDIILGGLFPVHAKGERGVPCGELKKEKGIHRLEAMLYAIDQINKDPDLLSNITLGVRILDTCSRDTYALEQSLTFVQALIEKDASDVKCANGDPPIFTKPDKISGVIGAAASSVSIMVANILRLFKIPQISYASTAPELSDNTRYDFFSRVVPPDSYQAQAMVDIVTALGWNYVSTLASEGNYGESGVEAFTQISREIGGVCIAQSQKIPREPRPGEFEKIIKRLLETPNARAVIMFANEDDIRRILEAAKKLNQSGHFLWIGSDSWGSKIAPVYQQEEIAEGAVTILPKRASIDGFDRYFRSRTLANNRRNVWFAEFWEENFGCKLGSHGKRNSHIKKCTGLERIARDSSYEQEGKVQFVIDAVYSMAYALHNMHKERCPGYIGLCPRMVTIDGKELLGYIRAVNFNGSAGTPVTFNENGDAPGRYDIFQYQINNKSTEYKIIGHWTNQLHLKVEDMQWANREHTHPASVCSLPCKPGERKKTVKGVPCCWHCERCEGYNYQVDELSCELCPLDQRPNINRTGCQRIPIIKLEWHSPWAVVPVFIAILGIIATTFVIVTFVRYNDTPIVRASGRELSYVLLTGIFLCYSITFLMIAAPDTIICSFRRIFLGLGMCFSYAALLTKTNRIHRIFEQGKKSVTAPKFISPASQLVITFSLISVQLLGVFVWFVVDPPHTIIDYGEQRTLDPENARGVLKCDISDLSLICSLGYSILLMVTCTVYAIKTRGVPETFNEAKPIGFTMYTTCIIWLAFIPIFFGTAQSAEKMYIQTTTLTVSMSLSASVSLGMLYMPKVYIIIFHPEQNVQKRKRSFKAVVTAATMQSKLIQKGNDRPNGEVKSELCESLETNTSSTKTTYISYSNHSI

The test addresses Metabotropic glutamate receptor 8 (Rattus norvegicus) (UniProt P70579). The test can be described thus: rat mGluR8 modulators via GIRK flux, primary screen, cell-based, thallium flux, HTS (AID 488969). Conditions: HEK293 rat mGluR8, GIRK (G protein-gated inwardly rectifying potassium channel) thallium flux, FluoZin2; at 10 µM; stronger effect = higher value; submaximal glutamate (EC20) added with thallium.
The compound `Cc1ccc2c(c1)C(c1ccccc1)N(C(=O)C(C)C)CC(=O)N2` (configuration not stated) had a z-score of -0.0998. The figure for `O=S(=O)(c1ccc(Nc2ccc3c(c2)OCO3)nc1)N1CCOCC1` is 2.28; for `OCCCc1nc2n(n1)C(c1ccccc1)C=C(c1ccccc1)N2` (configuration not stated) it is -0.449; for `COc1ccccc1NC(=O)c1ccc(S(=O)(=O)N2CCOCC2)cc1` it is 0.986. Turning to `Cn1c(SCC(=O)Nc2ccccc2)nnc1-c1ccc(NC(=O)CCc2ccccc2)cc1`, the z-score was -0.164.

With `O=c1oc2cc(OCc3ccc(F)cc3F)ccc2cc1-c1ccc2ccccc2n1`, the z-score is -0.209. Consider `O=C(Nc1ccc(S(=O)(=O)NCc2ccccc2)cc1)c1ccc(Br)o1`, for which the z-score stood at 0.32. The compound `CN(C1CCCCC1)S(=O)(=O)c1ccc(NC(=S)NC(=O)c2cccs2)cc1` came in with a z-score of 2.93. The figure for `O=C1CCC([N+](=O)[O-])C(c2ccc(Cl)cc2Cl)N1` (configuration not stated) is -0.219. Turning to `Cn1c(SCC(=O)N2c3ccccc3CCc3ccccc32)nnc1-c1cc2ccccc2cc1O`, the z-score is -0.13. The compound `CCc1nnc(NC(=O)C2CCCN2S(=O)(=O)c2ccc(F)cc2)s1` (configuration not stated) returned a z-score of 0.145. In the case of `COCC(C)NC(=O)c1ccccc1OC(C)=O` (configuration not stated), the z-score stood at -0.44. `COc1ccc(/C=N/c2oc(-c3ccccc3)cc2C#N)cc1`: the z-score is -0.0521. `COc1ccnc(N2CCN(c3ccccc3)CC2)c1C#N` returned a z-score of 0.0026. For the compound `CCn1c(COc2ccccc2)nnc1SCc1ccc(C#N)cc1`, the z-score is -0.725.

In turn, `CC1(C(=O)N2CC3(CC(c4ccccc4)=NO3)C[C@H]2C(=O)NCC(N)=O)CC1` (some centres not stated) had a z-score of -0.0396.

In the case of `Cc1ccc(C(=O)Nc2cccnc2)cc1S(=O)(=O)N1CCOCC1`, the z-score was 0.265. In turn, `COC(=O)NNC(=O)c1ccc(C)cc1` displayed a z-score of 0.0536. The compound `CSc1nc(N2CCOCC2)c2c(c1C#N)CC(C)(C)OC2` had a z-score of 2.16. Consider `O=C(CN1CCN(Cc2ccccc2)CC1)N=Nc1c(O)[nH]c2ccccc12`, for which the z-score turned out to be -0.328. For the compound `CCOC(=O)c1sc2nc(CSc3nc4ccccc4n3CC)[nH]c(=O)c2c1C`, the z-score was 2.68.

In turn, `CC(=O)c1cn(CC(=O)NCc2ccc3c(c2)OCO3)c2ccccc12` had a z-score of -0.0873.
